Assay results taken from PubChem BioAssay (NCI).
About 83,000 compounds went through this panel and 20% of them were active in at least one assay; those are over-represented in the sample as a whole.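 96-well plates, one dose, 48 hours. Percent growth reported; active if below 10.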 Values without a mark were called inactive. The source made the active and inactive calls.

system: LOX IMVI melanoma; experiment: NCI-60 one-dose screen, 48 h (100 = growth as untreated, 0 = no growth, -100 = all killed); conditions: 10 µM unless noted

| SMILES | growth |
| --- | --- |
| CCN(CC)CCNc1ccc(C)c2sc3cc(C)ccc3c(=O)c12 | 28.4% |
| CCOC(=O)c1sc2ccc(NCc3nc[nH]c3C)cc2c1NC(=O)c1cc(OC)c(OC)c(OC)c1 | 67.9% |
| COc1ccc(/C=C(\C#N)n2nnc3ccccc32)cc1 | 2.08% (active) |
| COc1ccc(C(=O)/C=C/C23c4ccccc4C(c4ccccc42)C2C(=O)NC(=O)C23)cc1 (stereo not given) | 90.1% |
| CCN(CC)CCOc1ccc(/C(=C(\C)c2ccc(OC)c(F)c2)c2ccc(Cl)cc2)cc1 | 1.85% (active) |
| O=C1CSC(c2ccccc2O)N1c1nnc(Cn2cnnc2)o1 (stereo not given) | 78.5% |
| O=C1CSC(c2ccc(O)cc2)N1c1nnc(Cn2cnnc2)o1 (stereo not given) | 99.9% |
| O=C(NCOC(O)C(Cl)(Cl)Cl)NCOC(O)C(Cl)(Cl)Cl (stereo not given) | 97.7% |
| CCOC(=O)c1c(C)[nH]c(C(=O)CCC(=O)OC)c1C | 103% |
| O=C1CC(c2ccc3c(c2)OCO3)Nc2cc3c(cc21)OCO3 (stereo not given) | 25.3% |
| O=C1/C(=C/c2ccccc2[N+](=O)[O-])COc2ccc(O)c(O)c21 | -73.2% (active) |
| Cc1nc(-c2ccccc2)cc2c(O)c(C(=O)N/N=C/c3ccc(N(C)C)cc3)[nH]c(=O)c12 | 75.8% |
| N#Cc1c(N)n2c(nc1=Nc1ccc(Cl)cc1)sc1cc(Cl)ccc12 | 79.7% |
| COc1cc(NC(=O)c2cccc(-c3cc(=O)c4c(O)c(OC)c(OC)cc4o3)c2)cc(OC)c1OC | 33% |
| C=CCOc1cccc(/C=C2\SC(=Nc3ccc(O)cc3)NC2=O)c1 | 8.94% (active) |
